Source: PubChem BioAssay (National Center for Advancing Translational Sciences (NCATS))
An excerpt weighted towards active compounds, which were near 7% of everything screened.
IL1B secr inh – qHTS for Inhibitors of Inflammasome Signaling: IL-1-beta AlphaLISA Primary Screen; activity change, % at 57.5 µM; actives 4.7% (n = 360,000); THP-1 LPS/ATP IL-1B secretion, AlphaLISA, 16 h; hits give low values; in the data active = activity change below about -50%; inconclusive = mostly about -30% to -49%; also: % is scaled to controls: 0 for no effect and ±100 for the full control effect
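Secreted IL-1B measured by AlphaLISA bead assay after 16 h compound exposure of THP-1 cells; compounds (final up to 57.5 uM) added 1 h before LPS (250 ng/mL) and ATP (1.25 mM) stimulation; lower signal means less secretion.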
S2 tox – Viability Counterscreen for Primary qHTS for Inhibitors of ATXN expression; S2 cells (HEK-293 line with an ATXN2-luciferase reporter) viability, CellTiter-Fluor protease fluorescence, 24 h; Potency, µM (titrated, usually from 56.7 µM), hits mostly cytotoxic; actives 0.49% (n = 400,000); AID 651635, 2014; also: potency is read from the fitted curve at half-maximal effect; nearly all actives have a fitted effect of over 40% in size
DRD3 antagonist – qHTS of D3 Dopamine Receptor Antagonist: qHTS. actives 2.5% (n = 360,000). D(3) dopamine receptor (Homo sapiens), P35462. D3R cells, DiscoveRx beta-arrestin luminescence, antagonist mode; hits give low values. max response, negative = inhibition, %; in the data active = max response below about -50%; inconclusive = no clear call, values can overlap the other calls; also: % is scaled to controls: 0 for no effect and ±100 for the full control effect
Target sequence (P35462 whole entry, looked up): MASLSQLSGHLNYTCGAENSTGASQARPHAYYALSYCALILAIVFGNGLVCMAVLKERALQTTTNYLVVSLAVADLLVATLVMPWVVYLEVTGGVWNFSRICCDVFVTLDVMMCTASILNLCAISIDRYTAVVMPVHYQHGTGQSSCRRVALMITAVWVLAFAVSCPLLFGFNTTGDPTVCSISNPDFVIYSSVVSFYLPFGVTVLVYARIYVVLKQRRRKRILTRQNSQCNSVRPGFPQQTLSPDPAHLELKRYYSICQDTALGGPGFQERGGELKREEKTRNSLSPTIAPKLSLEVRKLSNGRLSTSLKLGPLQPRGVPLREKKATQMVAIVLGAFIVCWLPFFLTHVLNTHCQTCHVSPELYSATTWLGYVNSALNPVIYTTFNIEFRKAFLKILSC
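Cells expressing the human receptor were seeded at 1500 cells/well, incubated overnight at 37 degrees C in 5% CO2, then exposed to library compounds with dopamine controls for 90 minutes at 37 degrees C before luminescent detection.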
a7 integrin act – qHTS for Activators of Integrin-Mediated Alleviation for Muscular Dystrophy; alpha7betagal myoblasts, beta-gal FDG fluorescence, 48 h; Potency, µM (series often up to 38.3 µM), for inactives: at the top dose activation, most hits filed as activators; actives 0.064% (n = 350,000); AID 624291, 2012;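 also: potency is read from the fitted curve at half-maximal effect; 100% = response of the positive control SU9516; nearly all actives have a fitted effect of over 60% in size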
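alpha7betagal+/- myoblasts (passage 13, 250/well) treated 48 h at 37C with compounds at 1:260 dilution of DMSO stock. Lysed, then beta-galactosidase activity read as FDG fluorescence (ex 480/em 540) after 30 min, with pre-read for autofluorescence.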
ATXN2 expr inh – Primary qHTS for Inhibitors of ATXN expression. Potency, µM (top dose mostly 57 µM), for the others: at the top dose activity change, negative = inhibition, hits mostly inhibitors. HEK-293 ATXN2-luciferase reporter, luminescence, 24 h. actives 0.72% (n = 360,000). AID 1745845, 2022; also: potency is read from the fitted curve at half-maximal effect; % is scaled to controls: 0 for no effect and ±100 for the full control effect; nearly all actives have a fitted effect of over 55% in size
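qHTS (up to 57 uM final) was run with 24 h compound exposure of reporter cells at 37 °C. Each well was multiplexed: SteadyGlo luminescence measured ATXN2-luciferase expression after a fluorogenic Gly-Phe-AFC viability readout (25 uM final).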
D3 ag – qHTS of D3 Dopamine Receptor Agonist: qHTS. D(3) dopamine receptor (Homo sapiens), P35462. D3R DiscoveRx beta-arrestin cells, luminescence, 90 min. max activation, %. actives 0.58% (n = 410,000). AID 652048, 2013; in the data active = max activation above about 30%; also: 0% is about no effect
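Agonist-mode cell screen: cells plated at 1500/well and incubated overnight at 37 °C, then exposed to library compounds for 90 min at 37 °C. Detection reagent was added for 30–60 min at room temperature, and luminescence was read.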
* marks the source's active call; other numbers are inactive results; i = inactive; ? = inconclusive; nt = no result given; ! = not confirmed by another sample. Unless noted, calls follow the shape of the dose curve; as a rule, active = well fitted curve in the direction sought with a large enough effect; inconclusive = small, poorly fitted or top-dose-only effect, or another doubt; inactive = no such curve, though single readings can be large; an effect the other way counts as inactive or inconclusive.

SMILES	IL1B secr inh	S2 tox	DRD3 antagonist	a7 integrin act	ATXN2 expr inh	D3 ag
COCCSc1ccccc1C(=O)N1CCOCC1	-2	i	6	0%	0%	-2
CCOC(=O)CSc1ccc(-c2nc3cc(C)c(C)cc3[nH]2)cn1	-12	i	-15	19%	11%	0
CCOC(=O)C1(C)CCCN(C(=O)c2cccc3ccccc23)C1 (stereo not drawn)	0	i	15	nt	-7%	5
CC(C)c1ccccc1OCC(=O)N(C)CC(=O)Nc1ccc(F)cc1	-22	i	-58*	10%	-5%	-36
COC(=O)c1ccccc1NC1=C/C(=N\S(=O)(=O)c2ccc(C(=O)O)cc2)c2ccccc2C1=O	-90*	18µM*	-99*	-75%	?	-25
COc1ccc(C(=O)Nc2ccc(Cn3ccnc3)cc2)cc1OC	-14	i	3	-24%	1%	1
COc1cc(O)ccc1-c1nc2ccc(Br)cn2c1Nc1ccccc1C	nt	nt	nt	nt	nt	10
COc1ccccc1/C=C/C1C(C(=O)OCC(C)C)=C(C)N=C2SCCC(=O)N21 (stereo not drawn)	-69*	i	4	16%	-13%	0
O=C(COC(=O)Cn1[nH]c(=O)c2ccccc2c1=O)NNC(=O)c1ccc(Br)cc1	-8	i	-118*	-47%	2%	-34
Cc1nc(CC(C)C)cc(C(=O)N2CCCC(Nc3ccc(C)c(C)c3)C2)n1 (stereo not drawn)	-6	i	21	-6%	1%	6
Fc1ccc(COc2ccccc2CNCc2ccncc2)cc1	-4	i	-1	-32%	-8%	-7
C[C@H](NC(=O)[C@H](Cc1ccccc1)n1c(=O)[nH]c2ccccc2c1=O)C(=O)N1CCC(C(=O)O)CC1	14	i	-6	0%	-2%	36*
S=C(NCc1ccccc1)NC1CCSc2ccccc21 (stereo not drawn)	-74*	i	-3	-20%	-16%	1
COc1cc(NC(=O)Nc2nc(C(N)Cc3ccc(C(F)(F)F)cc3)cs2)cc(OC)c1OC (stereo not drawn)	-30	?	8	nt	?	2
Cn1c(SSc2ccc(-c3cccnc3)n2C)ccc1-c1cccnc1	-98*	?	?	-23%	?	-17
CC(=O)Nc1ccc(S(=O)(=O)N(Cc2cccnc2)Cc2cc3ccccc3[nH]c2=O)cc1	-1	i	14	?	nt	-8
CC1Oc2ccc(C#N)cc2N(Cc2ccc(F)cc2)C1=O (stereo not drawn)	3	?	26	nt	1%	10
C/C=C/c1cccc(-c2nc(C(=O)N3CCOCC3)cc3c2[C@@H](CCO)N(C(=O)NC(C)C)C3)c1	-15	i	0	nt	5%	-8
Cc1ccccc1C(=O)Nc1nnc(SC(C)C)s1	-5	i	-17	10µM*	26%	-3
N#Cc1ccc(OCC(O)CN2CCC(C(O)(c3ccccc3)c3ccccc3)CC2)cc1 (stereo not drawn)	-95*	i	-29	?	-11%	-26
CC(C)CN(CCCNC(=O)CN1C(=O)COc2ccc(S(=O)(=O)N3CCCCCC3)cc21)CC(C)C	?	i	22	-51%	-1%	-12
CC1(C)OC2=C(C(=O)c3ccccc3C2=O)[C@H](NCc2ccccc2)[C@H]1O	nt	nt	nt	nt	3.4µM*	nt
CCOc1ccc(NC(=O)CN2CCCN(Cc3cc(C)ccc3C)S2(=O)=O)cc1	nt	i	nt	nt	?	-13
Clc1nnc(N/N=C/c2ccccc2)c2ccccc12	-12	i	-9	2%	56%	4
CC(C)NC(=O)c1ccc(NC(=O)N2CCCCc3ccccc32)cc1	nt	i	nt	nt	11%	-7
SMILES	IL1B secr inh	S2 tox	DRD3 antagonist	a7 integrin act	ATXN2 expr inh	D3 ag
S=c1[nH]nc(-c2ccc(Br)o2)n1Cc1ccccc1	-7	i	-82*	13%	11%	-37
Cc1cc(Cl)c(OCCOCCN2CCC(C)CC2)c(Br)c1	-57*	i	-56*	-54%	-10%	-29
O=C(c1cc2nc(-c3ccc(F)cc3)cc(C(F)(F)F)n2n1)N1CCCCC1c1cccnc1 (stereo not drawn)	-62*	?	28	-57%	?	2
Cc1ccccc1CC1(CO)CCCN(Cc2nc(-c3cccs3)oc2C)C1 (stereo not drawn)	-4	?	-104*	-21%	nt	-2
C/C(=N\Nc1nccnc1Cl)c1ccc(Cl)c(Cl)c1	4	i	0	19%	20%	-11
O=[N+]([O-])c1ccc(/C=N/n2c(COc3ccccc3)n[nH]c2=S)cc1	40	i	-90*	0%	-11%	-3
CN1CCN(c2cc3c(c4c2[nH]c2ccccc24)C(=O)CC(C)(C)C3)CC1	-65*	?	-7	-55%	?	0
COc1ccccc1/C=C/CN1CCCC(CCC(=O)NCc2ccc(F)c(F)c2)C1 (stereo not drawn)	-74*	i	-66*	-8%	-17%	-18
COc1cccc2sc3ccc(NCc4ccc5c(c4)OCO5)cc3c(=O)c12	-1	nt	12	24%	6%	-14
O=C(O)c1ccc2cc(-c3ccc(O)c(C45CC6CC(CC(C6)C4)C5)c3)ccc2c1	nt	nt	nt	nt	1.9µM*	nt
COc1cccc2c3cccc(OC)c3c3[nH]cnc3c12	-102*	i	11	-4%	0%	3
CC(=O)Nc1cccc(C(=O)/C=C/c2ccc(N(C)C)cc2)c1	?	i	22	-36%	70%	4
CCc1ccc(OCC(=O)NNC(=O)CSc2ncnc3sc(C)c(C)c23)cc1	7	?	20	7%	?	11
O=C(CCCN1C(=O)/C(=C/c2ccccc2)SC1=S)Nc1ccccc1O	-93*	i	?	-34%	-24%	0
O=S(=O)(c1ccc(Cl)s1)N1CCN(C/C=C/c2ccccc2)CC1	-11	i	-82*	-52%	-24%	1
CCN(CC)S(=O)(=O)c1cccc(C(=O)N/N=C/c2ccc(O)c(O)c2O)c1	35	i	13	-6%	-25%	9
